Test results from PubChem BioAssay (NCI).
The panel holds about 79,000 compounds, 15% with a hit somewhere; the sample as a whole holds those more often. Cut-off read from the data, not from the text of the source: active = growth inhibition above about 70%; inactive = the rest.

Key:
[1] = NCI Yeast Anticancer Drug Screen. Data for the rad50 strain (AID 155);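 note: 0% = growth of vehicle-only cultures of the same strain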; details: S. cerevisiae rad50 strain growth inhibition; at 50.0 µM; active compounds read high
Procedure, shortened: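 Growth of the mutant yeast was measured after compound exposure and referenced to vehicle-treated cultures.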

[2] = NCI Yeast Anticancer Drug Screen. Data for the mec2-1 strain (AID 157); details: S. cerevisiae mec2-1 strain, at 50.0 µM, active compounds read high
Procedure, shortened: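 Growth inhibition is read against vehicle-treated controls after compound exposure of the mec2-1 yeast strain, which is defective in DNA damage repair or cell cycle control.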

[3] = NCI Yeast Anticancer Drug Screen. Data for the sgs1 mgt1 strain (AID 161);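 note: 0% = growth of cultures given vehicle only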; details: S. cerevisiae sgs1 mgt1 strain, at 50.0 µM, active compounds read high
Procedure, shortened: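 Compounds are added to genetically altered yeast, and growth is compared with cultures given vehicle alone to give percent inhibition.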

[4] = NCI Yeast Anticancer Drug Screen. Data for the cln2 rad14 strain (AID 165);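 note: 0% = growth equal to vehicle treated cultures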; details: S. cerevisiae cln2 rad14 strain, at 50.0 µM, active compounds read high
Procedure, shortened: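 Growth inhibition, relative to vehicle-treated controls, is the read-out. The test organism is a yeast strain with defined genetic alterations, cln2 rad14.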

[5] = NCI Yeast Anticancer Drug Screen. Data for the bub3 strain (AID 167); details: S. cerevisiae bub3 mutant strain, at 50.0 µM, active compounds read high
Procedure, shortened: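 Whole-cell yeast assay. The mutant strain was incubated with compounds, and growth inhibition was determined by comparison with vehicle-treated cells.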

[6] = NCI Yeast Anticancer Drug Screen. Data for the mlh1 rad18 strain (AID 175); details: S. cerevisiae mlh1 rad18 strain growth inhibition; at 50.0 µM; active compounds read high
Procedure, shortened: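 Cells of a genetically altered yeast strain, deficient in DNA damage repair, were treated with compound. Their growth was then compared with that of vehicle-treated cultures to give inhibition.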

Measured: growth inhibition

CC(=O)NNc1ncc(C(=O)/C=C/c2ccccc2C)s1
inactive: [1] 31.1% | [2] 16.1% | [3] 12.5% | [4] 29.1% | [5] 22.3% | [6] 36.6%

CCCC(=O)c1ccc2c(c1)CCc1cc(O)ccc1-2
inactive: [1] 13.8% | [2] 1.35% | [3] 12.3% | [4] -5.05% | [5] 23.4% | [6] 1.6%

CNCC(OC)OC
inactive: [1] 5.3% | [2] -29.8% | [3] 4.85% | [4] 16.1% | [5] 0% | [6] 11.2%

COc1ccc(OC)c2cc(C3(C)SCCCS3)ccc12
inactive: [1] -9% | [2] 9.35% | [3] 19.2% | [4] 15.3% | [5] 13.2% | [6] -12.2%

CCCOc1cc2c(cc1C(C)c1ccc(OCC)c(C)c1)OCO2 (stereo unspecified)
inactive: [1] -1.7% | [2] 0.75% | [3] -9.05% | [4] -94% | [5] -3.9% | [6] -5.1%

O=C(NC(=O)c1ccccc1[N+](=O)[O-])Nc1ccc(Oc2ncc(Cl)cn2)c(C(F)(F)F)c1
inactive: [1] 17.1% | [2] -23.6% | [3] 7.4% | [4] -17.1% | [5] 0.5% | [6] -54.6%

O=C(Nc1nc2ccccc2n1Cc1ccc(Cl)cc1)NC12CC3CC(CC(C3)C1)C2
inactive: [1] 15.8% | [2] -6.45% | [3] 7.2% | [4] -30.6% | [5] 27.5% | [6] -18.6%

CC(=O)NC1(C)C(C)C2CC1C(C)C2(C)C (stereo unspecified)
inactive: [1] 13.2% | [2] -13.8% | [3] -44% | [4] -0.55% | [5] -30.6% | [6] -34.6%

C=CCOc1ccc(N)c([N+](=O)[O-])c1
inactive: [1] 42.1% | [2] 41.5% | [3] 23.3% | [4] 14.1% | [5] 36.7% | [6] 2.85%

CC(C)C/C(CC(=O)CCC(=O)Nc1ccccc1[N+](=O)[O-])=N\NC(=O)c1cc2ccccc2cc1O
inactive: [1] 17.8% | [2] 24.1% | [3] -11.8% | [4] 26.2% | [5] 9.8% | [6] 29.9%

C=CCNC(=O)/C=C/C(=O)O
inactive: [1] -8.15% | [2] 6.85% | [3] 0.35% | [4] 4.45% | [5] 12.5% | [6] 6.15%

O=C1c2cccc3cccc(c23)C(=O)N1Cc1ccco1
inactive: [1] 41.4% | [2] 36.2% | [3] 45% | [4] 44.5% | [5] 40.2% | [6] 24.7%

CCCCCCCCCCCC(=O)N/N=C/c1ccccc1OC
inactive: [1] -0.65% | [2] 7.25% | [3] -10.3% | [4] -18.8% | [5] 4% | [6] 12.6%

Oc1cc2c(c3c(O)c4ccccc4c(O)c13)=NC1CCCCC1N=2 (stereo unspecified)
inactive: [1] 6.25% | [2] 9.6% | [3] 20.6% | [4] 7.6% | [5] 15.3% | [6] 40%

COC(=O)C1CCC(=O)N1C(c1ccc(OC)cc1)c1ccc(OC)cc1 (stereo unspecified)
inactive: [1] -26.6% | [2] 25.6% | [3] 13.4% | [4] 12.6% | [5] 8.3% | [6] 6.7%

Cc1cccc(-n2c(C)nc3[nH]cc(C)c3c2=N)c1
inactive: [1] 0.15% | [2] 0.65% | [3] 2.05% | [4] -21.9% | [5] 0.55% | [6] 11.1%

N#CC1=C(N)N(c2ccccc2)C(c2ccco2)C1(C#N)C#N (stereo unspecified)
inactive: [1] 4.85% | [2] 13.3% | [3] 9.85% | [4] 3.35% | [5] -13.7% | [6] 6.25%

COC(=O)C1=NOC(Cc2ccccc2)C1 (stereo unspecified)
inactive: [1] 10.3% | [2] 6.95% | [3] 0.15% | [4] -35.4% | [5] 6.45% | [6] -4.85%

CCOP(=O)(OCC)/C(C#N)=C/c1c(C)[nH]c2ccccc12
inactive: [1] 0.5% | [2] -10.8% | [3] 18.6% | [4] 13.4% | [5] -7.45% | [6] 25.7%

CC(=O)NNc1nc(C)c(C(/C=C/c2ccc(/C=C/C(=N\NC(=O)c3ccncc3)c3sc(NNC(C)=O)nc3C)cc2)=N/NC(=O)c2ccncc2)s1
inactive: [1] -16.6% | [2] -7.35% | [3] -8.95% | [4] 12.7% | [5] 1.4% | [6] -13.3%

c1ccc2c3c(ccc2c1)Oc1ccc2ccccc2c1C3
inactive: [1] -8.55% | [2] -1.45% | [3] -7.2% | [4] -47.4% | [5] -7.35% | [6] 1%
